Compound activity: PubChem, Broad Institute
Only a selection was taken, and hits are over-represented in it overall.
Tgondii IFNg – T. gondii growth inhibition with IFN-gamma, primary screen, cell-based. activity change, negative = inhibition, % (concentration not given with the values). 69,000 compounds, 3.8% hits. AID 1259416, 2018. Toxoplasma gondii growth in IFN-gamma-treated host cells; hits give low values; in the data active = activity change below about -70%, passing the limit was not always enough;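 also: host cells are HeLa cells infected with Toxoplasma gondii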
Active calls of the source: *; ! = not active in a repeat.

CCO[C@@H]1CC[C@@H]2[C@H]1OCCN2Cc1cc(C)on1 was read as Tgondii IFNg -12.
For CN1CCN(Cc2cccnc2)C(=O)C12CCN(S(C)(=O)=O)CC2 the results were Tgondii IFNg 7.
Cc1ccnc(CC(C)N(C)Cc2cc(=O)n3c4c(cccc24)CCC3)c1 (stereo not drawn) was read as Tgondii IFNg 5.
For Cc1cnc(N2CCN3C[C@H](OCC4CC4)C[C@@H]3C2)nc1 the results were Tgondii IFNg -15.
For C1CCN2C(C1)N1CCCCC1N1CCCCC21 (stereo not drawn) the results were Tgondii IFNg -19.
O=C(Nc1ccc(Br)cc1)c1cc2cccnc2n(Cc2ccc(F)cc2)c1=O was read as Tgondii IFNg 41.
Screening O=C(CCc1cccnc1)N1C[C@@H](c2ccccc2)[C@@H]2[C@H]1C1CCN2CC1 returned Tgondii IFNg 0.
`O=C(Nc1ccc2c(c1)OCCO2)c1c(O)c2cccnc2n(Cc2ccccc2)c1=O` gave Tgondii IFNg 211.
`O=C(Nc1ccccc1Cl)c1cc2cccnc2n(Cc2ccccc2F)c1=O` gave Tgondii IFNg 33.
For O=C(Nc1ccccc1Cl)c1cc2cccnc2n(Cc2ccc(F)cc2)c1=O the results were Tgondii IFNg 46.
`O=C1/C(=C/c2ccccc2)C[C@@]2(O)C3Cc4ccc(O)c5c4[C@@]2(CCN3CC2CC2)[C@H]1O5` gave Tgondii IFNg -76*!.
`c1cc2c(c(-c3ccc4nc[nH]c4c3)c1)CCNC2` gave Tgondii IFNg -7.
Screening Cc1nc2c(c(=O)[nH]1)CC1CCC(C2)N1C(=O)C(C)n1nc(C(F)F)cc1C (stereo not drawn) returned Tgondii IFNg 5.
Screening Cn1nc(C2NCCc3[nH]cnc32)c2c(Cl)cccc21 (stereo not drawn) returned Tgondii IFNg -22.
Screening CC[C@@H]1[C@@H](C)O[C@@](O)([C@@H](C)[C@H](O)[C@H](C)[C@H]2OC(=O)/C=C/C=C/[C@H](C)[C@H]([C@@H](C)[C@@H](O)[C@H](C)[C@@]3(O)C[C@@H](O[C@H]4C[C@H](O)[C@H](O)[C@H](C)O4)[C@H](CC)[C@@H](C)O3)OC(=O)/C=C/C=C/[C@H]2C)C[C@H]1O[C@H]1C[C@H](O)[C@H](O)[C@H](C)O1 returned Tgondii IFNg -75*.
For COc1ccccc1NC(=O)c1cc2cccnc2n(Cc2ccc(F)cc2)c1=O the results were Tgondii IFNg 54.
For Cn1ccc(CN2CCCC3(CC(Oc4cccnc4)CO3)C2)n1 (stereo not drawn) the results were Tgondii IFNg inactive.
c1ccc(Cn2ccnc2)cc1 was read as Tgondii IFNg -2.
For COc1ccc2n[nH]c(CN3C[C@@H]4[C@H](C3)[C@H]3CC[C@@H]4O3)c2c1 the results were Tgondii IFNg 27.
For O=C(Cc1ccc(Cl)cc1)N1CCCC2(CCCN2Cc2ccc(C(F)(F)F)cc2)C1 (stereo not drawn) the results were Tgondii IFNg 3.
For COc1ccc(CN2C3CCC2CC(O)(Cn2ccc4ncccc42)C3)cc1OC (stereo not drawn) the results were Tgondii IFNg -23.
For CC(C)=CCC[C@]1(C)C=Cc2c(O)c3c(c(CC=C(C)C)c2O1)O[C@]12C(=C[C@@H]4C[C@H]1C(C)(C)O[C@@]2(CC=C(C)C(=O)O)C4=O)C3=O the results were Tgondii IFNg -85*.
`O=C(NCc1ccc(F)cc1F)c1c(O)c2cccnc2n(Cc2ccccc2)c1=O` gave Tgondii IFNg -104*.
`O=C(Nc1cccc(F)c1)c1c(O)c2cccnc2n(Cc2ccccc2)c1=O` gave Tgondii IFNg 107.
For Cc1nc(N)nc(C)c1CC(=O)N1CC[C@@H]2CC[C@H](C1)N2C the results were Tgondii IFNg -7.
Screening COc1ccc2c(c1)C1(CCN(C(=O)c3cnoc3C)CC1)CC2CC(=O)O (stereo not drawn) returned Tgondii IFNg 3.
For CCN(CC)C(=O)C1=NOC2(CCNC2)C1 (stereo not drawn) the results were Tgondii IFNg -57.
For O=C(NC1CCCC1)c1cc2cccnc2n(Cc2ccc(Cl)cc2)c1=O the results were Tgondii IFNg 74.
Screening CC(C)COC1C2CCC1N(Cc1ccccn1)C2 (stereo not drawn) returned Tgondii IFNg 64.
`CCN1CCN(C(=O)Cc2ccc(Nc3ncc(F)c(Nc4ccc(C(=O)Nc5ccccc5Cl)cc4)n3)cc2)CC1` gave Tgondii IFNg -73*.
For O=C(NC1CCCCCCCCCCC1)c1cc2cccnc2n(Cc2ccccc2)c1=O the results were Tgondii IFNg 75.
For COCCN1CC[C@H]2OCC[C@@H](C(=O)NCc3cccnc3)[C@@H]2C1 the results were Tgondii IFNg 69.
COc1ccccc1NC(=O)c1c(O)c2cccnc2n(Cc2ccccc2)c1=O was read as Tgondii IFNg 47.
`COc1ccc(C[C@H]2NC[C@H](O)[C@H]2OC(C)=O)cc1` gave Tgondii IFNg -75*.
`Cc1ccc(NC(=O)c2c(O)c3cccnc3n(Cc3ccccc3)c2=O)cc1F` gave Tgondii IFNg 30.
O=C(c1ccnnc1)N1C[C@H]2CN(Cc3ccccc3)C[C@H]2C1 was read as Tgondii IFNg -35.
`CS(=O)(=O)c1ccc(CN2CCCC(C(=O)c3ccccn3)C2)cc1` (stereo not drawn) gave Tgondii IFNg -25.
CCOC[C@@H]1CCC[C@]12CN(Cc1c(C)noc1C)CCO2 was read as Tgondii IFNg 16.
Screening C=CCOC(=O)N1CCOC2(CNCCOC2)C1 (stereo not drawn) returned Tgondii IFNg 10.
For Cc1ccnc(-n2cccc2CN2[C@@H]3CC[C@H]2CN(C)C(=O)C3)c1 the results were Tgondii IFNg 4.
`O=C(NCc1ccco1)c1c(O)c2cccnc2n(Cc2ccccc2)c1=O` gave Tgondii IFNg -99*.
For CC(C)CN1CCC2(COCc3cnc(N(C)C)nc32)C1 (stereo not drawn) the results were Tgondii IFNg 6.
For O=C(/C=C/c1ccccc1)C1C(=O)NC23CCCCC2C1c1ccccc1O3 (stereo not drawn) the results were Tgondii IFNg -64.
O=C(NCc1ccco1)c1cc2cccnc2n(Cc2ccccc2)c1=O was read as Tgondii IFNg -45.
For O=C(NCCc1ccccc1)c1cc2cccnc2n(Cc2ccccc2)c1=O the results were Tgondii IFNg 29.
Screening Cc1ccc(NC(=O)c2c(O)c3cccnc3n(Cc3ccccc3)c2=O)cc1C returned Tgondii IFNg 94.
COc1cc2cc(c1Cl)N(C)C(=O)C[C@H](OC(=O)C(C)C)[C@]1(C)O[C@H]1[C@H](C)[C@@H]1C[C@@](O)(NC(=O)O1)[C@H](OC)/C=C/C=C(/C)C2 was read as Tgondii IFNg -80*.
Screening COc1ccc2c(c1)C1(CCN(C(=O)C3(c4ccccc4)CCCC3)CC1)CC2CC(=O)O (stereo not drawn) returned Tgondii IFNg -15.
For COC[C@H]1CCC[C@]12CN(Cc1c(C)noc1C)CCO2 the results were Tgondii IFNg 21.
`COc1ccc(CNC(=O)c2cc3cccnc3n(Cc3ccccc3)c2=O)cc1` gave Tgondii IFNg -74*.
For COc1ccccc1CC(C)N(C)C(=O)Cc1csc(C)n1 (stereo not drawn) the results were Tgondii IFNg -10.
Cc1ccc2c(n1)N(CCn1cccn1)CCN(c1ccccn1)C2 was read as Tgondii IFNg 52.
`CN(C)C(=O)CN1CCN(C)C(=O)C12CCN(c1ncccn1)C2` (stereo not drawn) gave Tgondii IFNg 4.
CCN1CCC2(CCCN(c3nncs3)C2)C1 (stereo not drawn) was read as Tgondii IFNg 46.
`C/C(=C\C(N)C(=O)O)CP(=O)(O)O` (stereo not drawn) gave Tgondii IFNg 8.
For c1ccc2c(c1)C(OCC1CC1)[C@@H]1CNC[C@@H]21 (stereo partly drawn) the results were Tgondii IFNg 4.
For COc1ccc(OC)c(/C=C/C(=O)C2C(=O)NC34CCCCC3C2c2ccccc2O4)c1 (stereo not drawn) the results were Tgondii IFNg -74*.
Screening COc1ccc(C2=CCN(Cc3ccccc3)CC2)cc1OC returned Tgondii IFNg 277.
`O=C(Nc1ccc(Cl)cc1)c1c(O)c2cccnc2n(Cc2ccccc2)c1=O` gave Tgondii IFNg 44.
